Test results reported in PubChem BioAssay (Tox21).
“And” between values parts separate entries of the source, which are not always exact repeats. Identical values can stand only once. Results filed as inconclusive are left out. The source made the active and inactive calls. Unless noted, calls come from the whole dose curve; as a rule, active = well fitted curve in the direction sought with a large enough effect in the repeat runs; inconclusive = weak or mixed curves; inactive = no such curve, though single readings can be large; an effect the other way counts as inactive or inconclusive.

What was measured:
[1] = qHTS assay for small molecules that induce genotoxicity in human embryonic kidney cells expressing luciferase-tagged ATAD5 (AID 651632); note: % is set by controls: 0 for no effect and ±100 for the full control effect; nearly all actives have a fitted effect of over 15% in size
Method in brief: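 ATAD5-luc HEK293T, 2,000 cells/well; cpd or DMSO pin-transferred; 16 hr, 37C/5% CO2; Amplite 30 min RT; luminescence.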

[2] = qHTS assay for small molecule disruptors of the mitochondrial membrane potential - cell viability (AID 720634; calls by dose curve; note: nearly all actives have a fitted effect of over 20% in size; note: potency is the fitted concentration of half-maximal effect)
Method in brief: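 Cells: HepG2, 2,000/well, attached overnight. Compound 1 hr, 37 C/5% CO2. +m-MPI dye, +CellTiter-Glo 30 min RT. Readout: luminescence (ATP).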

[3] = qHTS assay for small molecule disruptors of the mitochondrial membrane potential (AID 720635); note: potency is the fitted concentration of half-maximal effect
Method in brief: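 HepG2 cells exposed to compound 1 hr at 37C, then Mito-MPS dye 30 min. Ratio read of aggregate (540/590 nm) versus monomer (490/535 nm) fluorescence.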

[4] = qHTS assay to test for compound auto fluorescence at 590 nm (red) in HepG2 cells (AID 720674); note: % is set by controls: 0 for no effect and ±100 for the full control effect
Method in brief: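 Fluorescence at 590 nm emission following 540 nm excitation was recorded from HepG2 wells one hour after compound transfer, with DMSO-only wells as vehicle and Rose Bengal sodium equivalency as the scale.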

[5] = qHTS assay to test for compound auto fluorescence at 535 nm (green) in HepG2 cells (AID 720675); note: % is set by controls: 0 for no effect and ±100 for the full control effect
[6] = qHTS assay to test for compound auto fluorescence at 460 nm (blue) in HEK293 cells (AID 720678); note: % is set by controls: 0 for no effect and ±100 for the full control effect
Method in brief: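 HEK293 cells (2,000/well, medium with 10% dialyzed FBS) attached 4-5 hr, then exposed to compound overnight at 37C, 5% CO2. Blue fluorescence read at 405/460 nm, with triamterene as reference fluorophore.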

[7] = qHTS assay to test for compound auto fluorescence at 590 nm (red) in HEK293 cells (AID 720679); note: % is set by controls: 0 for no effect and ±100 for the full control effect
Method in brief: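 HEK293 cells (2,000/well, 10% dialyzed FBS) attached 4-5 hr, then dosed with compound or DMSO and incubated overnight at 37C, 5% CO2. Red fluorescence read at 540/590 nm, Rose Bengal sodium as reference fluorophore.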

[8] = qHTS assay to test for compound auto fluorescence at 535 nm (green) in HEK293 cells (AID 720680); note: % is set by controls: 0 for no effect and ±100 for the full control effect
[9] = qHTS assay to test for compound auto fluorescence at 460 nm (blue) in HEK293 cell free culture (AID 720681); note: % is set by controls: 0 for no effect and ±100 for the full control effect
Method in brief: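 Compounds were added to cell-free DMEM with 10% FBS and fluorescence read directly. The blue channel used 405 nm excitation and 460 nm emission, with triamterene as the reference fluorophore.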

[10] = qHTS assay to test for compound auto fluorescence at 535 nm (green) in HEK293 cell free culture (AID 720682); note: % is set by controls: 0 for no effect and ±100 for the full control effect
Method in brief: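 Using fluorescein as calibrant, autofluorescence was quantified at 485/535 nm in cell-free DMEM containing 10% FBS after pintool addition of compound or vehicle.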

[11] = qHTS assay to test for compound auto fluorescence at 590 nm (red) in HepG2 cell free culture (AID 720684); note: % is set by controls: 0 for no effect and ±100 for the full control effect
Method in brief: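 Compound was pinned into wells holding MEM with 10% FBS and no cells, and red fluorescence was read at Ex/Em 540/590 nm. Signal is expressed as auto fluorescence equivalency relative to Rose Bengal sodium.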

[12] = qHTS assay to test for compound auto fluorescence at 460 nm (blue) in HepG2 cell free culture (AID 720685); note: % is set by controls: 0 for no effect and ±100 for the full control effect
Method in brief: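 Compound (23 nL) or DMSO pinned into cell-free MEM with 10% FBS; blue fluorescence read at 405/460 nm excitation/emission, expressed as auto-fluorescence equivalency to triamterene.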

[13] = qHTS assay to test for compound auto fluorescence at 460 nm (blue) in HepG2 cells (AID 720687); note: % is set by controls: 0 for no effect and ±100 for the full control effect
Method in brief: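 HepG2 cells in MEM with 10% FBS, attached overnight at 37 C, were exposed to compound or DMSO for 1 hr at 37 C, 5% CO2. Blue fluorescence was read at 405/460 nm, with triamterene as reference fluorophore.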

[14] = biological target: Glucocorticoid receptor (Homo sapiens) (UniProt P04150); experiment: qHTS assay to identify small molecule agonists of the glucocorticoid receptor (GR) signaling pathway (AID 720691; active = well fitted activation curve with a large enough effect in the signal ratio in the repeat runs, not every such curve was filed as active; the % refers to the signal ratio; note: % is set by controls: 0 for no effect and ±100 for the full control effect); settings: GR-bla HeLa, beta-lactamase reporter ratio, 18 h; activation: at 62.4 µM (top of the series) unless noted
Glucocorticoid receptor (Homo sapiens), sequence (P04150 whole entry, looked up): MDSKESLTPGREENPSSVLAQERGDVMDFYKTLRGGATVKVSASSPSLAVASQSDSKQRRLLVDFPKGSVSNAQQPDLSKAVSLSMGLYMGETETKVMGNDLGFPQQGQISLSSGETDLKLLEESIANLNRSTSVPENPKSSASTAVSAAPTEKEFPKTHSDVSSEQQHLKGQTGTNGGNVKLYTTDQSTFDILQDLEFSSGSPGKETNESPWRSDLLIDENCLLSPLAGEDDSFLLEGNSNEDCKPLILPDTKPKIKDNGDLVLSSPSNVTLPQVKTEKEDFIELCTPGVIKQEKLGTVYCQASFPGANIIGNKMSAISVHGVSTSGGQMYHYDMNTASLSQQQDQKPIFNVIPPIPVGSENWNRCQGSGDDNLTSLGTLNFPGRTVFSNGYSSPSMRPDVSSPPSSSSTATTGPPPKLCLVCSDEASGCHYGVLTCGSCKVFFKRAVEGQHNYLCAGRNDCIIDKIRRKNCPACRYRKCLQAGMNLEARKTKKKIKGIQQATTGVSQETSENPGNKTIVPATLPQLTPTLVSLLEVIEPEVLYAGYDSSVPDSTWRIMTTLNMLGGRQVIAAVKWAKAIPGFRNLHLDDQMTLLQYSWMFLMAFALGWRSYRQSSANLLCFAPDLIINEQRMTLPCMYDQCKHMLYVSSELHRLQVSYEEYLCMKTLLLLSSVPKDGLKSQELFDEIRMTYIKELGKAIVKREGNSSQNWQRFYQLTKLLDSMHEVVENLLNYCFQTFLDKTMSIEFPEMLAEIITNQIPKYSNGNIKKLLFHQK
Method in brief: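 Fluorescence intensity from LiveBLAzer B/G FRET substrate (2 h, room temperature) reports beta-lactamase expression driven by the glucocorticoid response element in GR-bla HeLa cells after 18 h compound exposure at 37 C.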

[15] = qHTS assay for small molecules that induce genotoxicity in human embryonic kidney cells expressing luciferase-tagged ATAD5 - cell viability (AID 651634; calls by dose curve; note: % is set by controls: 0 for no effect and ±100 for the full control effect; nearly all actives have a fitted effect of over 25% in size)
Method in brief: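 Fluorescence from CellTiter-Fluor, reporting protease activity within live cells, served as the viability read-out. HEK293T cells carrying luciferase-tagged ATAD5 had been treated with compound for 15.5 hr at 37C.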

[16] = qHTS assay to test for compound auto fluorescence at 590 nm (red) in HEK293 cell free culture (AID 720683); note: % is set by controls: 0 for no effect and ±100 for the full control effect
Method in brief: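 Cell-free wells of DMEM with 10% FBS received compound, and intrinsic fluorescence was read at excitation/emission 540/590 nm. Values expressed as equivalence to Rose Bengal sodium.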

[17] = qHTS assay to test for compound auto fluorescence at 535 nm (green) in HepG2 cell free culture (AID 720686); note: % is set by controls: 0 for no effect and ±100 for the full control effect
[18] = qHTS assay for small molecule agonists of the p53 signaling pathway - cell viability (AID 651633; calls by dose curve;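 note: p53RE-bla HCT reporter cells with a stable beta-lactamase p53 reporter; % is set by controls: 0 for no effect and ±100 for the full control effect; nearly all actives have a fitted effect of over 30% in size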)
Method in brief: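 p53RE-bla cells were treated with compound for 16 hours at 37 C. Cytotoxicity was then measured as CellTiter-Glo luminescence after 30 min at room temperature.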

[19] = biological target: Glucocorticoid receptor (Homo sapiens) (UniProt P04150); experiment: qHTS assay to identify small molecule antagonists of the glucocorticoid receptor (GR) signaling pathway (AID 720692; active = well fitted inhibition curve with a large enough effect in the signal ratio in the repeat runs, not every such curve was filed as active; the % refers to the signal ratio; note: % is set by controls: 0 for no effect and ±100 for the full control effect)
Method in brief: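 HeLa GR-bla cells; cmpd + dex 5 nM final, 18 h 37 C; LiveBLAzer B/G FRET substrate 2 h RT; fluorescence intensity read. Antagonist mode, qHTS.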

CC(C)C[C@H]1C(=O)N2CCC[C@H]2[C@]2(O)O[C@](NC(=O)[C@@H]3C=C4c5cccc6[nH]c(Br)c(c56)C[C@H]4N(C)C3)(C(C)C)C(=O)N12
active: Potency [3] 10.6 µM and 8.23 µM
inactive: Potency [1] | Potency [2] | Potency [4] | Potency [5] | outcome [6] | Potency [7] | outcome [8] | outcome [9] | outcome [10] | Potency [11] | outcome [12] | outcome [13] | Potency [14]

CNCCCCOc1ccccc1Cc1ccccc1
inactive: Potency [1] | Potency [15] | Potency [2] | Potency [4] | Potency [5] | outcome [6] | Potency [7] | outcome [8] | outcome [9] | outcome [10] | Potency [16] | Potency [11] | outcome [12] | Potency [17] | outcome [13] | Potency [14]

CC(C)Nc1ccc(NC(C)C)c2c1C(=O)c1ccccc1C2=O
active: Potency [3] 11.3 µM
inactive: Potency [1] | Potency [18] | Potency [4] | Potency [5] | outcome [6] | Potency [7] | outcome [9] | outcome [10] | Potency [16] | Potency [11] | outcome [12] | Potency [17] | outcome [13] | Potency [14] | Potency [19]

O=C(Nc1ccccc1)c1ccccc1O
active: Potency [2] 27.3 µM | Potency [3] 2.43 µM
inactive: Potency [1] | Potency [15] | Potency [4] | Potency [5] | outcome [6] | Potency [7] | outcome [8] | outcome [9] | outcome [10] | Potency [11] | outcome [12] | Potency [17] | outcome [13] | Potency [14]

Cc1oc(-c2ccccc2)nc1CCOc1cccc2c1ccn2CCC(=O)O
inactive: Potency [1] | Potency [18] | Potency [2] | Potency [4] | Potency [5] | Potency [7] | outcome [8] | outcome [9] | outcome [10] | Potency [11] | outcome [12] | Potency [17] | outcome [13] | Potency [14] | Potency [19]

COc1cccc(N(C)C(=S)Oc2ccc3c(c2)CCCC3)n1
inactive: Potency [4] | Potency [5] | outcome [6] | Potency [7] | outcome [8] | outcome [9] | outcome [10] | Potency [16] | Potency [11] | outcome [12] | Potency [17] | outcome [13]
active: Potency [3] 29.8 µM

CCN(CC)CCOC(=O)C(Cc1cccc2ccccc12)CC1CCCO1 (centres undefined)
inactive: Potency [1] | Potency [18] | Potency [2] | fluorescence, relative to Rose Bengal [4] -0.202% [at 18.6 µM] | fluorescence, % of fluorescein control [5] 0.0388% [at 18.6 µM] | fluorescence, % of fluorescent control [7] 0.195% [at 18.6 µM] | fluorescence, % of fluorescein [8] 0.0124% [at 18.6 µM] | fluorescence, % of fluorescent control [9] 0.0375% [at 18.6 µM] | activity change [10] -0.0273% [at 18.6 µM] | fluorescence, % of Rose Bengal [11] 0.633% [at 18.6 µM] | fluorescence, % of fluorescent control [12] -0.0194% [at 18.6 µM] | fluorescence, % of fluorescein control [17] 0.0151% [at 18.6 µM] | fluorescence, % of fluorescent control [13] -0.147% [at 18.6 µM]

CCCCCCCCCCCCCCOS(=O)(=O)O
inactive: Potency [1] | Potency [2] | Potency [4] | Potency [5] | outcome [6] | outcome [8] | outcome [9] | outcome [10] | Potency [11] | outcome [12] | Potency [17] | outcome [13] | Potency [19]

Nc1ncn([C@H]2C[C@H](O)[C@@H](CO)O2)c(=O)n1
inactive: Potency [18] | Potency [15] | Potency [2] | Potency [4] | Potency [5] | Potency [7] | outcome [8] | outcome [9] | outcome [10] | Potency [11] | outcome [12] | outcome [13] | Potency [14]

C=CCOc1ccccc1OCC(O)CNC(C)C (centres undefined)
inactive: Potency [1] | Potency [2] | fluorescence, relative to Rose Bengal [4] -0.0179% [at 18.6 µM] | fluorescence, % of fluorescein control [5] 0.095% [at 18.6 µM] | fluorescence, % of triamterene [6] 0.0129% [at 18.6 µM] | fluorescence, % of fluorescent control [7] 0.157% [at 18.6 µM] | fluorescence, % of fluorescein [8] -0.0095% [at 18.6 µM] | fluorescence, % of fluorescent control [9] 0.179% [at 18.6 µM] | activity change [10] -0.0456% [at 18.6 µM] | fluorescence, % of fluorescent control [16] 0.179% [at 18.6 µM] | fluorescence, % of Rose Bengal [11] 0.264% [at 18.6 µM] | fluorescence, % of fluorescent control [12] -0.0059% [at 18.6 µM] | fluorescence, % of fluorescein control [17] 0.0052% [at 18.6 µM] | fluorescence, % of fluorescent control [13] -0.0332% [at 18.6 µM] | Potency [19]
